# From PubChem BioAssay
# Calls of active or inactive are those of the source.
# How the values were obtained:
# [1] = optical density shifts of acrAB sulA E. coli – strain DRC41, OD650, 48 h, E. coli filamentation inducer project, primary screen (AID 1152); details: higher = more signal, called active from +8 up or from −8 down;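 further: E. coli MC1000 strain DRC41 lacking acrAB efflux pump and sulA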
# [2] = probe aLefty1 binding on compound microarray – biochemical, small-molecule microarray, 635/667 nm fluorescence, primary screen (AID 1153); details: higher = more signal;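 further: score merges spot fluorescence with signal-to-noise ratio from the scanned slide images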
# [3] = plasmodial surface anion channel blockers, osmotic lysis – cell-based, P. falciparum Indochina, OD700, 1 h, primary screen (AID 1154); details: P. falciparum Indochina infected RBC osmotic lysis, higher = more signal, called active from +8 up or from −8 down
# [4] = plasmodial surface anion channel blockers, osmotic lysis – cell-based, P. falciparum Indochina, OD700, 2 h, primary screen (AID 1155);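 further: lysis reports solute entry through the parasite surface anion channel PSAC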; details: P. falciparum Indochina infected erythrocytes, higher = more signal, called active from +8 up or from −8 down
# [5] = changes in parasitized red cell lysis, either direction – P. falciparum Indochina, OD700, 3 h, PSAC antagonist project, primary screen (AID 1156); details: P. falciparum-infected erythrocytes, osmotic lysis, higher = more signal, called active from +8 up or from −8 down
# [6] = plasmodial surface anion channel blockers, osmotic lysis – cell-based, P. falciparum Indochina, OD700, 18 h, primary screen (AID 1157); details: P. falciparum Indochina infected erythrocytes, osmotic lysis OD700, 18 h; higher = more signal, called active from +8 up or from −8 down
# [7] = S6 kinase pathway phospho-S6 level changes – cell-based, A549, cytoblot, luminescence, serum-stimulated, primary screen (AID 1158); details: 5 h, higher = more signal;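 further: serum-stimulated A549 lung adenocarcinoma cells; signal is phosphorylated S6 detected by cytoblot immunostaining with HRP secondary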
# [8] = biological target: NADPH oxidase 2 (Homo sapiens) (UniProt P04839); test: compounds shifting NOX2 Amplex Red fluorescence – cell-based, HEK293-NOX2, PMA-stimulated, NOX inhibitor project, primary screen (AID 1159); details: 45 min, higher = more signal, called active from +8 up or from −8 down; further: test concentration not given here
# [9] = biological target: NADPH oxidase 4 (Homo sapiens) (UniProt Q9NPH5); test: compounds shifting NOX4 Amplex Red fluorescence – cell-based, HEK293-NOX4, tetracycline-induced, NOX inhibitor project, primary screen (AID 1160); details: HEK293-NOX4, Amplex Red H2O2 fluorescence, 45 min; higher = more signal, called active from +8 up or from −8 down
# [10] = biological target: NADPH oxidase 5 (Homo sapiens) (UniProt Q96PH1); test: compounds shifting NOX5 Amplex Red fluorescence – cell-based, HEK293-NOX5, NOX inhibitor project, primary screen (AID 1161); details: HEK293-NOX5, ionomycin, 45 min, higher = more signal
# [11] = compound effects on lung adenocarcinoma cell viability – A549, calcein-AM fluorescence, 48 h, basal, profiling panel (AID 1162); details: higher = more signal; further: test concentration not given here
# [12] = compound effects on differentiated 3T3-L1 adipocyte viability – cell-based, 3T3-L1 adipocytes, calcein-AM fluorescence, 48 h, basal, profiling panel (AID 1163); details: 3T3-L1 adipocytes viability, higher = more signal; further: test concentration not given here
# [13] = compound effects on hepatocellular carcinoma cell viability – HepG2, calcein-AM fluorescence, 48 h, basal, profiling panel (AID 1164); details: higher = more signal; further: test concentration not given here
# [14] = compound effects on multiple myeloma cell viability – MM1S, calcein-AM fluorescence, 48 h, basal, profiling panel (AID 1165); details: higher = more signal;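 further: viability of MM1S multiple myeloma cells under basal unstimulated conditions; test concentration not given here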
# [15] = calcein-AM signal in unstimulated myeloma cells – cell-based, calcein-AM fluorescence, 48 h, PK04 Diversity Set, profiling panel (AID 1166); details: RPMI8226 myeloma viability, higher = more signal;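 further: cells grown under basal conditions without added stimulus; test concentration not given here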
# [16] = JC-1 mitochondrial signal, unstimulated HepG2 cells – cell-based, JC-1 fluorescence, 24 h, 100 nL compound, profiling panel (AID 1167); details: HepG2 mitochondrial potential, higher = more signal; further: test concentration not given here
# [17] = JC-1 mitochondrial signal, unstimulated adipocytes – cell-based, JC-1 fluorescence, 3T3-L1 adipocytes, 24 h, 100 nL compound, profiling panel (AID 1168); details: JC-1 mitochondrial fluorescence, higher = more signal, called active from +8 up or from −8 down; further: test concentration not given here
# [18] = JC-1 mitochondrial signal, unstimulated myeloma cells – cell-based, JC-1 fluorescence, RPMI8226, 24 h, 100 nL compound, profiling panel (AID 1169); details: JC-1 mitochondrial potential fluorescence, higher = more signal; further: test concentration not given here
# [19] = JC-1 mitochondrial signal, unstimulated MM1S myeloma – cell-based, JC-1 fluorescence, 24 h, 100 nL compound, profiling panel (AID 1170); details: MM1S mitochondrial potential, higher = more signal; further: test concentration not given here
# [20] = resazurin metabolic signal in A549 cells – cell-based, resazurin fluorescence, 24 h, PK04 Diversity Set, profiling panel (AID 1171); details: A549 viability, higher = more signal, called active from +8 up or from −8 down; further: test concentration not given here
# Chain of NADPH oxidase 5 (Homo sapiens) (Q96PH1 whole entry, looked up): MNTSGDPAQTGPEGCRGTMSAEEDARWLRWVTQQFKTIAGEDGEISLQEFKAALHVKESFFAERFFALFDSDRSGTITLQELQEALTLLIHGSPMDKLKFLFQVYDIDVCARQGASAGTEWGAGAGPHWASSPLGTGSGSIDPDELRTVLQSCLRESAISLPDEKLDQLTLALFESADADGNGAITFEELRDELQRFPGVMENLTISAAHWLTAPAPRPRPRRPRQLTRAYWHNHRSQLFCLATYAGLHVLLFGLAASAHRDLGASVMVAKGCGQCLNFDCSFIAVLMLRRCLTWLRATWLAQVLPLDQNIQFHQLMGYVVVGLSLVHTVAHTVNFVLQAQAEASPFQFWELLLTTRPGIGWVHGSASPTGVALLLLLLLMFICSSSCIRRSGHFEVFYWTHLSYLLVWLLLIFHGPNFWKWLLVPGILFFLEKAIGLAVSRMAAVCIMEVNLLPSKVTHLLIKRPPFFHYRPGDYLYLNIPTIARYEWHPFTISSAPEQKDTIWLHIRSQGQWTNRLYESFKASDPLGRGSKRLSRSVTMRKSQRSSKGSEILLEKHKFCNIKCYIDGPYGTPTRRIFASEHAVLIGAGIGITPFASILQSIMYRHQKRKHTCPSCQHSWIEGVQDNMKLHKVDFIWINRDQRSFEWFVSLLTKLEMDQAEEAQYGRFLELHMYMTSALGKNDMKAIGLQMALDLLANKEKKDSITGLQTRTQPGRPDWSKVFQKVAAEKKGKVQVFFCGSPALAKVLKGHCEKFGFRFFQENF
# Chain of NADPH oxidase 2 (Homo sapiens) (P04839 whole entry, looked up): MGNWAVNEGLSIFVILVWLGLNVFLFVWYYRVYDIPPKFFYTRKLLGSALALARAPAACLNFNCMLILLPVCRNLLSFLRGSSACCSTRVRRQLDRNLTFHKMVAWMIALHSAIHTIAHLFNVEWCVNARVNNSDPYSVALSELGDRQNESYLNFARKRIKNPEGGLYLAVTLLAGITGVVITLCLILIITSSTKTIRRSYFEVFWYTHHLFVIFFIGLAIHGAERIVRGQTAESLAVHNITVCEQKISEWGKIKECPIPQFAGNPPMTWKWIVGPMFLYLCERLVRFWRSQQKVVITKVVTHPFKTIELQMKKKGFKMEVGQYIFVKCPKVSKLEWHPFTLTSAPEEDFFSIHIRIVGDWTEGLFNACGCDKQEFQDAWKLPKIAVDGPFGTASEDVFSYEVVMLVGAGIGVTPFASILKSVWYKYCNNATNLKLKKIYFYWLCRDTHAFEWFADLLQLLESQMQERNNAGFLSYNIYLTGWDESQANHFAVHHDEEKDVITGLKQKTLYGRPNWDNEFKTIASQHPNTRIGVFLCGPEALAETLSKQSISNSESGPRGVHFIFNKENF
# Chain of NADPH oxidase 4 (Homo sapiens) (Q9NPH5 whole entry, looked up): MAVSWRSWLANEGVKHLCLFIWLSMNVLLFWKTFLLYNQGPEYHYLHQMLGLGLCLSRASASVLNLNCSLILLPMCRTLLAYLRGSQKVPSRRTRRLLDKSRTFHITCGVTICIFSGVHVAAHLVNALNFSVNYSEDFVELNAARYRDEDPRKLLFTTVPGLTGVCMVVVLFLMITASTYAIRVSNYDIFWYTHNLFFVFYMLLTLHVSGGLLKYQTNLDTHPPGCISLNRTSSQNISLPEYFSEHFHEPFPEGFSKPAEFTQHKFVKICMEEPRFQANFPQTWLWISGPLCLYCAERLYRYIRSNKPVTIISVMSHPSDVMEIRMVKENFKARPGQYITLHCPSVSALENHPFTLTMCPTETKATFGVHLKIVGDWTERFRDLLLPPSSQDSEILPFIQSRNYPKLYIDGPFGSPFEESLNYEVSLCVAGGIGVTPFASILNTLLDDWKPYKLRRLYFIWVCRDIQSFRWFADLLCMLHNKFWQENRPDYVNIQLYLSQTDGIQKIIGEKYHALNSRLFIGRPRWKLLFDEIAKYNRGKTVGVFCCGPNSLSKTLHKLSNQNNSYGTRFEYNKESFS
SMILES,z-score [1],composite z-score [2],z-score [3],z-score [4],z-score [5],z-score [6],z-score [7],z-score [8],z-score [9],z-score [10],z-score [11],z-score [12],z-score [13],z-score [14],z-score [15],z-score [16],z-score [17],z-score [18],z-score [19],z-score [20]
O=C1OCC=C[C@H]2OC34C=CCN(Cc5ccccc5)C(=O)[C@H]3N(CCCCCO)C(=O)[C@@H]4[C@@H]12 (stereo not given in full),2.14 (inactive),-0.44,1.52 (inactive),-0.426 (inactive),-0.912 (inactive),-1.34 (inactive),1.19,2.15 (inactive),0.352 (inactive),1.51,0.16,2.65,-0.566,-0.231,-0.166,0.00385,1.45 (inactive),1.27,1.72,-0.208 (inactive)
COc1ccc([Si](C)(C)[C@H]2[C@H](CC(=O)N(CCO)Cc3ccccc3)O[C@@]3(C(=O)N(C)c4ccccc43)[C@@H]2C)cc1,1.28 (inactive),0.106,9.01 (active),0.781 (inactive),-1.12 (inactive),-0.698 (inactive),0.342,-0.246 (inactive),0.129 (inactive),-2.43,-0.836,0.899,-1.12,-1.84,-3.42,-0.433,0.505 (inactive),-0.965,-0.176,0.221 (inactive)
COC(=O)c1c(CC[C@@H](CO)NC(=O)N[C@H](Cn2cc(-c3cncn3C)nn2)C(C)C)oc(C(C)=O)c1C(=O)OC,2.49 (inactive),-0.148,0.88 (inactive),-0.0063 (inactive),-0.181 (inactive),-0.519 (inactive),2.93,-1.33 (inactive),0.591 (inactive),-0.295,0.128,1.93,-0.102,0.191,-0.344,0.57,1.43 (inactive),-0.444,-0.289,-0.169 (inactive)
C=C(CCCC)/C(=C/C[C@H](OC(=O)c1ccncc1)c1cccc(OCCO)c1)c1cc(C(=O)OC)ccc1OC,1.93 (inactive),0.0406,21.6 (active),3.75 (inactive),1.61 (inactive),-0.403 (inactive),1.21,-3.36 (inactive),-1.72 (inactive),-2.92,0.215,2.52,0.0827,-1.78,-1.93,4.13,-0.174 (inactive),-0.337,-0.342,2.6 (inactive)
